# Values joined by “and” are separate entries in the source; they are usually repeats but may differ in a detail not shown here. Equal entries are not always repeated. Inconclusive results are not listed. Active and inactive are the calls of the source. Rule for the calls, unless noted: active = hit-call score of the fitted dose curve at least 0.9, where 1 is the maximum; inconclusive = response in the unintended direction; inactive = score below 0.9.
# Columns and labels:
# [1] = target: Peroxisome proliferator-activated receptor gamma (Homo sapiens) (UniProt P37231); assay: OT_PPARg_PPARgSRC1_0480: Odyssey Thera (OT) 8-hour Protein-Complementation Assay for Peroxisome Proliferator-activated Receptor Gamma / SRC-1 Co-activator (AID 2283387);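 note: nuclear to cytoplasmic split Venus YFP fluorescence ratio reporting PPARg SRC-1 interaction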
# Outline: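 Protein-fragment complementation in HEK293T: Venus YFP halves (residues 1-158, 159-239, mutated to IFP1/IFP2) fused to PPARg/SRC-1. 8 h exposure; N/C ratio at 488 nm; DMSO negative control.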
# [2] = target: Peroxisome proliferator-activated receptor gamma (Homo sapiens) (UniProt P37231); assay: OT_PPARg_PPARgSRC1_1440: Odyssey Thera (OT) 24-hour Protein-Complementation Assay for Peroxisome Proliferator-activated Receptor Gamma/ SRC-1 Co-activator (AID 2283388);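 note: nuclear to cytoplasmic ratio of reconstituted Venus YFP fluorescence in fixed imaged cells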
# Outline: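 Transient HEK293T, YFP fragments 1-158/159-239 (mutant IFP1/IFP2) fused to PPARg/SRC-1; 24 h dosing; fix 4% formaldehyde, Draq5; Opera imaging 488/635 nm; N/C ratio, gain vs DMSO.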
# [3] = CEETOX_H295R_11DCORT: CeeTox H295R High-throughput Steroidogenesis Assay for 11-Deoxycortisol (11DCORT) (AID 2283432; active = hit-call score of the fitted dose curve at least 0.9, where 1 is the maximum; inactive = score below 0.9;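 for AC50: 11-deoxycortisol secreted into the medium measured by LC-MS/MS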); details: actives raise or lower the signal
# Outline: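 Adrenal carcinoma line H295R, run per OECD 456 with minor changes, was forskolin-stimulated (10 uM, 48 h) before a 48 h chemical exposure at 0.1% DMSO. Secreted 11-deoxycortisol was quantified by HPLC-MS/MS.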
# [4] = CEETOX_H295R_OHPREG: CeeTox H295R High-throughput Steroidogenesis Assay for OH-Pregnenolone (OHPREG) (AID 2283434; active = hit-call score of the fitted dose curve at least 0.9, where 1 is the maximum; inactive = score below 0.9); details: actives raise or lower the signal
# Outline: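 Hormone levels in spent medium were measured by tandem mass spectrometry following liquid-liquid extraction. Cells (H295R) had been forskolin-stimulated (10 uM, 48 h) before a 48 h chemical exposure at 0.1% DMSO, with activity fitted in both directions against DMSO.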
# [5] = CEETOX_H295R_OHPROG: CeeTox H295R High-throughput Steroidogenesis Assay for OH-Progesterone (OHPROG) (AID 2283435; active = hit-call score of the fitted dose curve at least 0.9, where 1 is the maximum; inactive = score below 0.9;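 for AC50: human adrenal H295R cells primed 48 h with 10 µM forskolin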); details: actives raise or lower the signal
# Outline: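 H295R adrenal cells prestimulated 48 h with 10 uM forskolin, then exposed 48 h to chemical (0.1% DMSO final). 17alpha-hydroxyprogesterone in medium quantified by HPLC-MS/MS; bidirectional fit versus DMSO, with MTT viability measured in the same wells.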
# [6] = CEETOX_H295R_ANDR: CeeTox H295R High-throughput Steroidogenesis Assay for Androstenedione (ANDR) (AID 2283436; active = hit-call score of the fitted dose curve at least 0.9, where 1 is the maximum; inactive = score below 0.9); details: actives raise or lower the signal
# Outline: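 Read-out is androstenedione secreted into medium, measured by tandem mass spectrometry after liquid-liquid extraction. Cells were H295R, dosed for 48 h per modified OECD 456; activity fitted in both directions relative to DMSO.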
# [7] = CEETOX_H295R_CORTIC: CeeTox H295R High-throughput Steroidogenesis Assay for Corticosterone (CORTIC) (AID 2283437; active = hit-call score of the fitted dose curve at least 0.9, where 1 is the maximum; inactive = score below 0.9;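 note: corticosterone secreted into medium quantified by mass spectrometry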;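 for AC50: human H295R adrenal cells prestimulated with forskolin before chemical exposure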); details: actives raise or lower the signal
# Outline: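 Corticosterone secreted into medium is measured by reverse-phase HPLC with tandem MS following liquid-liquid extraction. Cells are forskolin-stimulated (10 uM, 48 h) before 48 h test exposure; activity fitted in both directions against DMSO.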
# [8] = CEETOX_H295R_DOC: CeeTox H295R High-throughput Steroidogenesis Assay for DOC (AID 2283439; active = hit-call score of the fitted dose curve at least 0.9, where 1 is the maximum; inactive = score below 0.9); details: actives raise or lower the signal
# Outline: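 H295R cells prestimulated 48 h with 10 uM forskolin, then exposed 48 h to test chemical (0.1% DMSO final). Medium 11-deoxycorticosterone measured by HPLC-MS/MS after MTBE extraction; bidirectional fit vs DMSO, viability checked by MTT in same wells.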
# [9] = CEETOX_H295R_ESTRADIOL: CeeTox H295R High-throughput Steroidogenesis Assay for Estradiol (AID 2283440; active = hit-call score of the fitted dose curve at least 0.9, where 1 is the maximum; inactive = score below 0.9;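 note: estradiol secreted into medium quantified by LC-MS/MS after dansyl derivatisation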); details: actives raise or lower the signal
# Outline: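 Following OECD 456 with minor changes, H295R cells received 10 uM forskolin for 48 h and then test chemical for 48 h. Hormone output was read by HPLC-MS/MS, with cytotoxic concentrations diluted until MTT viability reached ≥70%.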
# [10] = CEETOX_H295R_PROG: CeeTox H295R High-throughput Steroidogenesis Assay for Progesterone (PROG) (AID 2283442; active = hit-call score of the fitted dose curve at least 0.9, where 1 is the maximum; inactive = score below 0.9;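 for AC50: human H295R adrenal cells primed with 10 µM forskolin before dosing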); details: actives raise or lower the signal
# Outline: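 Adrenal H295R line, forskolin-stimulated (10 uM, 48 h) before dosing. 48 h exposure, 0.1% DMSO vehicle. Secreted progesterone by reverse-phase HPLC with ESI+ MS/MS quantification; DMSO-normalised bidirectional curve fit.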
# Peroxisome proliferator-activated receptor gamma (Homo sapiens), sequence (P37231 whole entry, looked up, the tested form may be a part): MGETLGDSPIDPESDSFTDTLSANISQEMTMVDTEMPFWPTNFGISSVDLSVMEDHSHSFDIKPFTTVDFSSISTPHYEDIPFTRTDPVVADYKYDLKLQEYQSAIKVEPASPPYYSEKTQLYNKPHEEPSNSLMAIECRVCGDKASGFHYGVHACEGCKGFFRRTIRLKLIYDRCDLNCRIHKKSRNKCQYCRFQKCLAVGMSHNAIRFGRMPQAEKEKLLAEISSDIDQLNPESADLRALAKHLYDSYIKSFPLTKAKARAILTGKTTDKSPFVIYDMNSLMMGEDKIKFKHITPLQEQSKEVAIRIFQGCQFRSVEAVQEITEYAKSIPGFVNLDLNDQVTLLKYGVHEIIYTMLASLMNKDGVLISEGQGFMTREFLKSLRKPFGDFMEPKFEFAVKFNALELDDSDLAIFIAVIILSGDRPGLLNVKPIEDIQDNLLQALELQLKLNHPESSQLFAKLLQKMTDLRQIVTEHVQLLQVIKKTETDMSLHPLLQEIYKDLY
smiles,measurement,setting,value
O=C(NC(=O)c1c(F)cccc1F)Nc1cc(Cl)c(OC(F)(F)C(F)F)c(Cl)c1,outcome,[1],inactive
same,outcome,[2],inactive
same,outcome,[3],inactive
same,outcome,[4],inactive
same,outcome,[5],inactive
same,outcome,[6],inactive
same,outcome,[7],inactive
same,outcome,[8],inactive
same,outcome,[9],inactive
same,outcome,[10],inactive
CCOCCOC(C)=O,outcome,[1],inactive
same,outcome,[2],inactive
same,outcome,[3],inactive
same,outcome,[4],inactive
same,outcome,[5],inactive
same,outcome,[7],inactive
same,outcome,[8],inactive
same,outcome,[10],inactive
Cc1cc(-c2ccc(N)c(C)c2)ccc1N,outcome,[1],inactive
same,outcome,[2],inactive
same,outcome,[4],inactive
same,AC50,[5],2.96 µM (active) and 10.2 µM (active)
same,AC50,[10],2.96 µM (active) and 31.1 µM (active)
Nc1ccc(-c2ccc(N)cc2)cc1,outcome,[1],inactive
same,outcome,[2],inactive
same,AC50,[3],79.6 µM (active)
same,AC50,[4],14.3 µM (active)
same,AC50,[5],37.4 µM (active)
same,AC50,[7],2.96 µM (active)
same,AC50,[8],17.7 µM (active)
same,outcome,[9],inactive
same,AC50,[10],15.2 µM (active)
NS(=O)(=O)C(F)(F)C(F)(F)C(F)(F)C(F)(F)C(F)(F)C(F)(F)C(F)(F)C(F)(F)F,outcome,[1],inactive
same,outcome,[2],inactive
same,outcome,[3],inactive
same,outcome,[4],inactive
same,outcome,[5],inactive
same,outcome,[6],inactive
same,outcome,[7],inactive
same,outcome,[8],inactive
same,outcome,[9],inactive
same,outcome,[10],inactive
Cc1ccccc1CO[C@@H]1C[C@@]2(C(C)C)CC[C@]1(C)O2,outcome,[1],inactive
same,outcome,[2],inactive
same,AC50,[4],50 µM (active)
same,outcome,[5],inactive
same,AC50,[6],50 µM (active)
same,outcome,[10],inactive
Clc1ccc(C(c2ccccc2Cl)C(Cl)(Cl)Cl)cc1 (stereo not drawn),outcome,[1],inactive
same,outcome,[2],inactive
same,outcome,[3],inactive
same,outcome,[4],inactive
same,outcome,[5],inactive
same,outcome,[7],inactive
same,outcome,[8],inactive
same,outcome,[9],inactive
same,outcome,[10],inactive
C[C@]12CCC(=O)C=C1CC[C@@H]1[C@@H]2CC[C@]2(C)C(=O)CC[C@@H]12,outcome,[1],inactive
same,outcome,[2],inactive
same,AC50,[4],8.12 µM (active)
same,AC50,[5],0.535 µM (active)
same,outcome,[9],inactive
same,AC50,[10],0.271 µM (active)
CC1=C2C[C@H]3[C@@H](CC=C4C[C@@H](O)CC[C@@]43C)[C@@H]2CC[C@]12O[C@@H]1C[C@H](C)CN[C@H]1[C@H]2C,outcome,[1],inactive
same,outcome,[2],inactive
same,outcome,[3],inactive
same,outcome,[6],inactive
same,outcome,[7],inactive
same,outcome,[8],inactive
CCCCCCCCOC(=O)c1ccccc1C(=O)OCCCCCCCC,outcome,[1],inactive
same,outcome,[2],inactive
Cc1cccc(C)c1N,outcome,[1],inactive
same,outcome,[2],inactive
same,outcome,[3],inactive
same,outcome,[4],inactive
same,outcome,[5],inactive
same,outcome,[7],inactive
same,outcome,[8],inactive
same,outcome,[9],inactive
same,outcome,[10],inactive
ClC(Cl)=C(c1ccc(Cl)cc1)c1ccc(Cl)cc1,outcome,[1],inactive
same,outcome,[2],inactive
C[C@]12CCC(=O)C=C1CC[C@@H]1[C@@H]2CC[C@@]2(C)[C@H]1CC[C@]2(C)O,outcome,[1],inactive
same,outcome,[2],inactive
same,AC50,[3],11 µM (active)
same,AC50,[4],5.59 µM (active)
same,AC50,[5],0.807 µM (active)
same,outcome,[7],inactive
same,outcome,[8],inactive
same,outcome,[10],inactive
c1cc2ccc3cccc4ccc(c1)c2c34,outcome,[1],inactive
same,outcome,[2],inactive
same,AC50,[3],26.5 µM (active)
same,AC50,[4],15.8 µM (active)
same,AC50,[5],27.1 µM (active)
same,AC50,[6],35.9 µM (active)
same,outcome,[7],inactive
same,AC50,[8],14.5 µM (active)
same,AC50,[10],13.9 µM (active)
CCNc1nc(NC(C)C)nc(SC)n1,outcome,[1],inactive
same,outcome,[2],inactive
same,outcome,[4],inactive
same,outcome,[5],inactive
same,outcome,[6],inactive
same,outcome,[10],inactive
C=CC(N)=O,outcome,[3],inactive
same,outcome,[7],inactive
same,outcome,[8],inactive
O=S(=O)(O)C(F)(F)C(F)(F)C(F)(F)C(F)(F)C(F)(F)C(F)(F)F,outcome,[1],inactive
same,outcome,[2],inactive
CN(C)CCO,outcome,[1],inactive
same,outcome,[2],inactive
CCC(=O)O[C@H]1CC[C@H]2[C@@H]3CCC4=CC(=O)CC[C@]4(C)[C@H]3CC[C@]12C,outcome,[1],inactive
same,outcome,[2],inactive
same,AC50,[3],75.1 µM (active)
same,AC50,[4],34.1 µM (active)
same,AC50,[5],3.14 µM (active)
same,AC50,[6],22.8 µM (active)
same,outcome,[7],inactive
same,AC50,[8],1.77 µM (active)
same,AC50,[9],0.643 µM (active)
same,AC50,[10],2.65 µM (active)
CC#Cc1cc(C)nc(Nc2ccccc2)n1,outcome,[1],inactive
same,outcome,[2],inactive
same,outcome,[3],inactive
same,outcome,[4],inactive
same,AC50,[5],34.8 µM (active)
same,outcome,[7],inactive
same,outcome,[8],inactive
same,outcome,[9],inactive
same,outcome,[10],inactive
CCOC(=O)C(O)(c1ccc(Cl)cc1)c1ccc(Cl)cc1,outcome,[1],inactive
same,outcome,[2],inactive

# Source: PubChem BioAssay (EPA / NIEHS)
